Data on ten compounds can be found in PubChem BioAssay (NCATS).

A short description of experiment [1]: qHTS assay for measurement of the activity of small molecule inhibitors on Zika virus induced Caspase-3 activity in human iPSC derived neural progenitor cells (hNPCs) (AID 1224857). Also: nearly all actives have a fitted effect of over 65% in size. In short, it runs like this:
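Zika virus (2 FFU/cell) infection of human iPSC-derived NPCs, 6 h, following 1 h compound preincubation. Read-out: Caspase-Glo 3/7 luminescence.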
Background: qHTS replaces the single test concentration by a dilution series.

Experiment [2] in a line: qHTS assay for measurement of the activity of small molecule inhibitors on Zika virus induced Caspase-3 activity in human astrocytoma cells (AID 1224859). In short, it runs like this:
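Caspase activation in ZIKV-infected SNB-19 cells (2 FFU/cell, 6 h) measured by Caspase-Glo 3/7 luminescence after 30 min RT; compound pre-incubated 1 h; normalised to uninfected and infected controls.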

A short description of experiment [3]: qHTS Screen of the MIPE 4.0 Collection Against Ewings Sarcoma (RDES) (AID 1259252). Also: nearly all actives have a fitted effect of over 35% in size. Also: potency is read from the fitted curve at half-maximal effect. In short, it runs like this:
(§1)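 Dose series incubated 48 h with cells in RPMI plus 5% FBS, glutamine and penicillin/streptomycin; cell viability then quantified via CellTiter-Glo.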

The nature of experiment [4]: qHTS Screen of the MIPE 4.0 Collection Against Ewings Sarcoma (TC32) (AID 1259256). Also: potency is read from the fitted curve at half-maximal effect; nearly all actives have a fitted effect of over 45% in size. Put shortly:
as §1

Experiment [5] can be described thus: P-glycoprotein substrates identified in KB-8-5-11 adenocarcinoma cell line, qHTS therapeutic library screen (AID 1346987). Also: nearly all actives have a fitted effect of over 65% in size. Also: potency is read from the fitted curve at half-maximal effect. Put shortly:
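KB-8-5-11, a colchicine-selected P-gp-overexpressing KB-3-1 subline, was grown without colchicine for the assay. Cells were seeded at 500 cells/well, dosed in concentration-response and incubated 72 h at 37 degree C, 5% CO2. Viability was read by CellTiter-Glo luminescence.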

Experiment [6] in a line: qHTS Screen of the MIPE 4.0 Collection Against Ewings Sarcoma (EW8) (AID 1259255). Also: nearly all actives have a fitted effect of over 35% in size. Also: potency is read from the fitted curve at half-maximal effect. In short, it runs like this:
as §1

Experiment [7] in a line: P-glycoprotein substrates identified in KB-3-1 adenocarcinoma cell line, qHTS therapeutic library screen (AID 1346986). Also: nearly all actives have a fitted effect of over 60% in size.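 Also: potency is read from the fitted curve at half-maximal effect; potency is for cytotoxicity meaning loss of cell viability.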 In short, it runs like this:
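KB-3-1 parental and colchicine-selected P-gp-overexpressing KB-8-5-11 cells (colchicine omitted during assay), 500 cells/well, dosed in dose-response for 72 h at 37 °C; CellTiter-Glo luminescence. Cytotoxic: curve class -1.1 to -2.4, max response >50%, AC50 < 10 uM.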

Experiment [8] in a line: NS1 protein of Zika virus - qHTS assay to identify small molecule inhibitors in human HEK 293 cells (AID 1347053). Also: nearly all actives have a fitted effect of over 55% in size. Also: potency is read from the fitted curve at half-maximal effect. Put shortly: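 HEK 293 cells, seeded 20 h at 37 C, were pretreated with compound 1 h, then infected with ZIKV MR766 (MOI = 0.5) for 24 h. NS1 was read by TR-FRET with two anti-NS1 antibodies, normalized to uninfected and infected wells.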
A short description of experiment [9]: Identifying Small Molecule Inhibitors of Pancreatic Cancer Stem Cells (SN12C, Adherent) (AID 1259358).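 Also: cell survival measured after 48 h of compound exposure.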 Also: potency is read from the fitted curve at half-maximal effect. Put shortly: (§2)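 Endpoint: ATP-based luminescence, 48 h drug exposure. Bortezomib at 9.2 uM final as full-kill control; DMSO vehicle as negative control; activity normalized between vehicle and cell-free wells.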
The nature of experiment [10]: Identifying Small Molecule Inhibitors of Pancreatic Cancer Stem Cells (SN12C, Spheroid) (AID 1259360). Also: potency is read from the fitted curve at half-maximal effect. The following applies: Potency: SN12C spheroid viability. Put shortly: (§3)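 Cytotoxicity read by CellTiter-Glo luminescence after 48 h compound exposure at 37C; percent activity scaled between DMSO-treated cells and cell-free wells. Spheroid formats used cells pre-formed 14 days in stem cell media on hydrogel.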

Experiment [11] can be described thus: Identifying Small Molecule Inhibitors of Pancreatic Cancer Stem Cells (A278, Adherent) (AID 1259361). Also: nearly all actives have a fitted effect of over 35% in size. Put shortly: as §2
A short description of experiment [12]: Identifying Small Molecule Inhibitors of Pancreatic Cancer Stem Cells (Panc1, Spheroid) (AID 1259359).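 Also: potency is read from the fitted curve at half-maximal effect; compound exposure lasted 48 h before reading.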 Put shortly:
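After a 4 h attachment period, compounds were pinned into wells and cultures held 48 h under standard incubator conditions. Viability was then measured as CellTiter-Glo luminescence following 10 min at room temperature.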

A short description of experiment [13]: Identifying Small Molecule Inhibitors of Pancreatic Cancer Stem Cells (Panc1, Adherent) (AID 1259362). Also: potency is read from the fitted curve at half-maximal effect. The settings on record: Potency: viability. In short, it runs like this: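 Spheroids grown 14 days in stem cell media on hydrogel-coated nonadherent plates; 2D lines seeded directly. Compounds added after 4 h attachment, 48 h at 37C, 5% CO2; CellTiter-Glo luminescence normalized to DMSO (no inhibition) and no-cell wells (full inhibition).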

Experiment [14] can be described thus: qHTS Screen of the MIPE 4.0 Collection Against Ewings Sarcoma (TC71) (AID 1259253). Also: potency is read from the fitted curve at half-maximal effect; nearly all actives have a fitted effect of over 40% in size. Put shortly:
as §1

Experiment [15] can be described thus: Identifying Small Molecule Inhibitors of Pancreatic Cancer Stem Cells (A2780, Spheroid) (AID 1259357).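 Also: compound exposure lasted 48 h before the ATP luminescence read.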 The settings on record: Potency: A2780 spheroid viability. Put shortly: as §3

Several values for one entry are separate records, joined by “and”; a condition that tells them apart may be missing. Identical values can stand only once. Inconclusive results are not listed. Where a structure was tested more than once in an assay, its records may differ in their call. Activity calls are given as the source filed them. Calls follow the shape of the dose curve; as a rule, active = well fitted curve in the direction sought with a large enough effect; inconclusive = small, poorly fitted or top-dose-only effect, or another doubt; inactive = no such curve, though single readings can be large; an effect the other way counts as inactive or inconclusive.

Regarding `Cc1cc(CN2CCN(c3c(Br)cnc4nc(-c5ccc(N6CCN(C)CC6)cc5)[nH]c34)CC2)no1`, the Potency entry in [1] and in [2] was “inactive” throughout. The Potency was 14.8 µM (active) in experiment [3], 1.18 µM (active) in experiment [4] and 920 nM (active) in [5].

For the compound `Cc1cc(Nc2cc(CN3CCOCC3)c3nc(C)c(Cc4ccc(Cl)cc4F)n3n2)n[nH]1`, the Potency entry in experiment [1] was “inactive”. Also, the Potency is 16.6 µM (active) in experiment [3]; 3.32 µM (active) in experiment [6]; 3.72 µM (active) in experiment [4]; 13.2 µM (active) and 16.4 µM (active) in experiment [5].

As to `CNC(=O)CN1CCC(Oc2cc3c(Nc4cccc(Cl)c4F)ncnc3cc2OC)CC1`, the Potency entry in [1], in experiment [2] and in [5] was “inactive” throughout. For the same compound, the Potency in experiment [3] is 0.0148 µM (active); in experiment [6], 0.105 µM (active); in experiment [4], 0.0526 µM (active).

Consider `Nc1nc(NCCNc2ncc(-n3ccnc3)c(-c3ccc(Cl)cc3Cl)n2)ccc1[N+](=O)[O-]`, for which the Potency result in experiment [1], in [2], in [7], in [5] and in experiment [8] was “inactive” in each case. The Potency in experiment [3] is 0.833 µM (active).

For `O=C(NCCS(=O)(=O)c1ccc(C(F)(F)F)cn1)c1ccc(Cl)cc1`, the Potency entry in [1], in experiment [2], in experiment [3], in [6], in experiment [9] and in experiment [10] was “inactive” each time. In addition, the Potency entry in experiment [7] and in experiment [8] was “inactive” each time. For the same compound, in [11], the IC50 (viability decrease) result is “inactive”.

As to `CN(C)CC=CC(=O)Nc1cc2c(Nc3ccc(F)c(Cl)c3)ncnc2cc1O[C@H]1CCOC1`, the Potency entry in experiment [1], in experiment [2] and in experiment [8] was “inactive” throughout. In addition, the Potency is 18.7 µM (active) in [3]; 20.9 µM (active) in [6]; 16.6 µM (active) in [4]; 11.8 µM (active) in experiment [12]; 23.5 µM (active) in [10]; 1.48 µM (active) in [13]. Further, the Potency in [5] was 9350 nM (active). For the same compound, the IC50 (viability decrease) in [11] is 23.5 µM (active).

For `Cc1cccc(C=NNc2cc(N3CCOCC3)nc(OCCc3ccccn3)n2)c1`, the Potency entry in [1] and in [2] was “inactive” each time. The Potency was 18.7 µM (active) in [3], 5.26 µM (active) in experiment [4], 23.5 µM (active) in experiment [12] and 23.5 µM (active) in experiment [8].

Consider `COc1ccc2c(c1)CC[C@@H](CN(C)CC(=O)O)[C@H]2c1ccccc1`, for which the Potency result in experiment [1], in experiment [2], in [9] and in experiment [10] was “inactive” throughout. Moreover, the Potency is 2.35 µM (active) in experiment [3]; 2.35 µM (active) in [4]; 1.66 µM (active) and inactive in experiment [5].

As for `C=CC(=O)N1CCC[C@@H](n2nc(-c3ccc(Oc4ccccc4)cc3)c3c(N)ncnc32)C1`, the Potency result in experiment [1] and in [15] was “inactive” in each case. Also, the Potency was 20.9 µM (active) in [3], 29.6 µM (active) in experiment [14], 23.5 µM (active) in experiment [6] and 18.7 µM (active) in experiment [4].

For the compound `O=C(c1ccc(Nc2nccc(-c3cc4ccccc4s3)n2)cc1)N1CCC(N2CCCC2)CC1`, the Potency result in experiment [1] and in experiment [2] was “inactive” throughout. In addition, the Potency in [3] was 18.7 µM (active); in [4], 20.9 µM (active); in experiment [9], 26.4 µM (active); in experiment [10], 23.5 µM (active); in [7], 6.51 µM (active); in experiment [5], 8.33 µM (active) and 16.4 µM (active) and 20.6 µM (active). Further, the Potency in [8] is 6.62 µM (active). The IC50 (viability decrease) in experiment [11] was 18.7 µM (active).
